# The list is not random: actives were taken first. Their share in the collection is about 2.7%.
# Env fusion inh: inhibitors of HIV-1 Env-driven cell-cell fusion, primary screen, HeLa-JRFL effector, CEM21 target cells, luciferase | inhibition, % at 12.3 µM | actives 1.1% (n = 360,000) | AID 651610, 2012;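 active = mean replicate inhibition score of at least 50 and every replicate individually at or above 50; inconclusive = only one of the two criteria met; inactive = mean below 50 and not all replicates reaching 50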;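 note: 0% = plate neutral controls and 100% = maraviroc near 300 nM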
# GSIS activator: GLuc luminescence reporter in INS-1E cells, primary screen for activators of glucose-dependent secretion of insulin | actives 0.61% (n = 370,000) | INS-1E GLuc reporter insulin secretion, 2-3 h | activation, % at 16.6 µM;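 active = lowest replicate activation of at least 40%, so every replicate reaches that level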;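 note: 0% = median of neutral control wells and 100% = median of IBMX positive control wells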
# Wnt bcat act: Wnt/beta-catenin pathway activators, primary screen, cell-based, plate reader, single point; Wnt/beta-catenin reporter cell assay, activator; activation, % at 9.35 µM; actives 1.2% (n = 300,000); AID 743398, 2014; in the data active = activation above about 30%, passing the limit was not always enough; inconclusive = no clear call, values can overlap the other calls;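 note: 0% = neutral control wells and 100% = positive control wells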
# F508del corr: F508del CFTR correction, initial screen, CFBE line, single point; activity (quench increase), % at 7.58 µM; AID 720511, 2013; CFBE cells, YFP halide quenching; stimulated with forskolin plus potentiator P3; % fluorescence drop versus neutral controls; actives 0.36% (n = 350,000);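 active = mean added fluorescence quench of at least 8% versus neutral control, with both replicates also reaching 8%; inconclusive = only one of the mean or replicate conditions met; inactive = mean below 8% and not both replicates reaching 8%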;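 note: cells transiently co-express mutant CFTR-F508del with the halide-sensitive YFP; corrector assay measuring rescue of mutant channel to the surface after 24 h compound exposure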
# MITF TRPM1 HTS: activators of MITF-driven TRPM1 promoter reporter, primary screen, cell-based, SK-MEL-5, luciferase, single point | SK-MEL-5 TRPM1-promoter luciferase, 24 h; % of positive control, neutral wells = 0 | activation, % at 12.5 µM | actives 0.75% (n = 300,000) | AID 588334, 2011;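 active = mean activation of at least 80% with every replicate also reaching 80%; inconclusive = mean reaches 80% but some replicate falls short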;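 note: 0% = neutral control wells and 100% = parthenolide positive control wells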
# The depositor's hits bear a star; ? = inconclusive; / = no result given; [ ] = another dose, or the depositor's remark.
SMILES,Env fusion inh,GSIS activator,Wnt bcat act,F508del corr,MITF TRPM1 HTS
COc1ccc(C2=Nc3ccccc3N(C(=O)c3ccc4ncccc4c3)C2C(=O)NC(C)(C)C)cc1 (stereo not drawn),-19,33,34*,-1,/
CN(C)c1ccc(/C=C/c2ccc3ccccc3[n+]2C)cc1,/,-49,-16,/,-87
O=C(C1CCCCC1)N1CC(=O)N2[C@@H](CO)[C@H](c3ccc(C#Cc4cccc(F)c4)cc3)[C@@H]2C1,/,2,/,9.6*,/
C[C@H]1CN([C@@H](C)CO)C(=O)Cc2cc(NC(=O)Nc3ccccc3)ccc2O[C@H]1CN(C)C(=O)Nc1cccc2ccccc12,-2[16.7 µM],-7,/,-2,/
CN(C)C(=O)C[C@H]1CC[C@H]2[C@H](COc3ccc(NC(=O)NCc4ccccc4)cc3C(=O)N2C)O1,3[16.7 µM],-1,/,0,/
CCOC1=C2[C@H](c3ccc(C)cc3)N(S(=O)(=O)c3ccc(C)cc3)C[C@H]2n2c(=O)n(-c3ccccc3)c(=O)n2C1,8,52*,-2,0,/
COC(=O)c1c(NC(=O)c2ccco2)sc(C)c1C,-12,/,7,/,1
Cc1noc(C)c1NC(=O)N[C@H]1C=C[C@@H](CC(=O)N2CCCCC2)O[C@H]1CO,28[16.7 µM],7,/,0,/
CC1=CC(=C2C(=O)c3ccccc3C2=O)C=C(C)N1Cc1ccco1,/,20,51*,0,40
Cc1nnc(SCC(=O)N(C)CC(=O)Nc2ccc(F)cc2)n1Cc1ccccc1,-2,10,-1,0,-4
C[C@@H]1CN([C@@H](C)CO)C(=O)c2cc(NC(=O)Nc3ccc4c(c3)OCO4)ccc2O[C@@H](C)CCCCO[C@@H]1CN(C)Cc1ccc2c(c1)OCO2,-75[16.7 µM],-33,/,1,/
C[C@@H]1CN([C@H](C)CO)C(=O)c2cc(NC(=O)Nc3ccc(F)cc3)ccc2O[C@@H](C)CCCCO[C@H]1CN(C)Cc1ccc(C(F)(F)F)cc1,68*[16.7 µM],36,/,-4,/
COc1ccc(CCNS(=O)(=O)c2cn(C)cn2)cc1OC,1,44*,0,2,0
Nc1nc(N)c(N=O)c(Nc2cccc(Cl)c2)n1,2,41*,1,1,/
CCn1c(SCC(=O)NC(=O)NC(C)(C)C)nc2ccccc21,8,-2,/,/,4
COc1ccc2c3c(n(C)c2c1)[C@@H](CO)N(C(=O)Cc1ccccn1)CC31CN(CC2CCOCC2)C1,-10[16.7 µM],9,/,-1,/
CCCCCCCCN1C(=O)[C@H](CC(=O)NCCCCc2ccccc2)C[C@@]2(C(=O)OCC)CCCC=C12,69*,15,2,-2,/
Cn1c(=O)n(-c2cccc(Cl)c2)c(=O)c2c3c(sc21)COC(C)(C)C3,114*,/,-8,/,-13
COc1ccc(S(=O)(=O)Nc2ccc3c(c2)CC(=O)N([C@H](C)CO)C[C@H](C)[C@@H](CN(C)Cc2ccc(C(=O)O)cc2)O3)cc1,/,-5,/,-2,/
O=C(CCl)N=c1sccn1Cc1cccc2ccccc12,66*,27,-2,-2,-50
Cc1ccc(-c2noc(-c3ccccc3F)n2)cc1,-117,-4,57*,-3,12
N#C[C@@H]1[C@H](c2ccc(C#CC3CCCC3)cc2)[C@@H](CO)N1S(=O)(=O)c1ccccc1,1[16.7 µM],-8,/,-2,/
Clc1ccc(C#Cc2cccnc2)cc1,-68,25,24,0,109*
CC(O)CNCc1ccccc1C(F)(F)F (stereo not drawn),3,14,41*,-1,-1
C/C(=N/NS(=O)(=O)c1ccc(Br)cc1)c1c[nH]c2ccccc12,66*,11,-2,-1,-1
CC(C)Oc1ccc(C(=O)OCC(=O)c2ccc[nH]2)cc1,/,-30,45*,4,89*

# Assay outcomes as filed in PubChem.
